Measurements from ChEMBL document CHEMBL3988442, “University of Dundee, Small-Polar-MMV Screening Library” (2021).
The whole screen tested about 48,000 compounds, of which about 13,000 (27%) showed an effect of 50% or more. This is one part of the list.

These molecules were tested on Wolbachia pipientis (assay: Anti-Wolbachia Cell-Based Screen). Conditions: 5 µM.
Format: functional
Set-up: scale not given: in the data most compounds retested in dose-response had high values
In the case of `C[C@H](NC(=O)c1cccc(CCC(C)(C)O)c1)C(N)=O`, the “Percent Effect” value is reported as -11.41%. `CCNC(=O)[C@@H]1CCCN1[C@@H](C(=O)NC)C1CC1.Cl` was tested, and the “Percent Effect” value was 7.785%. In the case of `CCNc1ncc(C(=O)NCCNc2ccncc2C)cn1`, the “Percent Effect” value is reported as 11.05%. For `O=C1CCC2(CCCN(C(=O)c3ccoc3)C2)CN1CCc1c[nH]cn1` (configuration not stated), the “Percent Effect” value was 2.528%. `Cc1nnc([C@@]23CCO[C@@H]2CCN(S(=O)(=O)c2cccnc2)C3)o1` was tested, and the “Percent Effect” value was 88.28%. With `COCCC(=O)NCc1cccnc1-n1cnc2ccccc21` the “Percent Effect” value was -10.59%. With `Cc1scc(C(=O)N2CCC3(CCCN(C)C3=O)C2)c1-c1ccccc1` (configuration not stated) the “Percent Effect” value was -11%. `COc1c(C)cc(C(C(=O)O)N(C)Cc2ccn[nH]2)cc1C` (configuration not stated) was tested, and the “Percent Effect” value was -0.04634%. `CC(C)CCN1CCN(c2ncnc3nc(N)ccc23)CC1` was tested, and the “Percent Effect” value was 6.537%. With `CN1CCC(N2CCC(C(=O)N(C)C)CC2)CC1.O=C(O)C(F)(F)F.O=C(O)C(F)(F)F` the “Percent Effect” value was 107.5%. In the case of `CC(C)c1nnc(NC(=O)CCc2cc(F)ccc2F)[nH]1`, the “Percent Effect” value is reported as -72.05%. With `OC1(CNc2ccc(Br)cn2)CCSCC1` the “Percent Effect” value was 5.842%. For `O=C(O)C(F)(F)F.c1cncc(N2CCCC3(CCN(CC4CCCO4)CC3)C2)c1` (configuration not stated), the “Percent Effect” value was 83.5%. `C1CCC(c2nnc3sc(C4CCCO4)nn23)C1` (configuration not stated) was tested, and the “Percent Effect” value was 107.8%. In the case of `Cc1nnc(C2Cc3ccccc3CN2Cc2c(C)noc2C)o1` (configuration not stated), the “Percent Effect” value is reported as 100.9%. With `Cc1nc(C)n(CC2CCCN(CC3CCCCC3)C2)n1` (configuration not stated) the “Percent Effect” value was 104.8%. With `Cn1nnc2c1C(COCC1CC1)CN(C(=O)[C@H]1CCCO1)C2` (some centres not stated) the “Percent Effect” value was 10.79%. With `O=C(CCN1CCCC1c1cccs1)N1CCc2sccc2C1` (configuration not stated) the “Percent Effect” value was 2.808%. In the case of `CCN1CC(C(=O)NCc2noc(Cc3ccccc3)n2)CCC1=O` (configuration not stated), the “Percent Effect” value is reported as -8.005%. `Cc1ccc(CS(=O)(=O)CC(=O)NCCCOC(C)C)cc1` was tested, and the “Percent Effect” value was 104.7%. For `O=C(O)c1ccccc1-c1ccc(CN2CCC(CO)C2)cn1` (configuration not stated), the “Percent Effect” value was 95.58%. `COCCCN(C)c1ncccc1I` was tested, and the “Percent Effect” value was 0.1394%. For `O=C(C1CCN(c2nc3nc[nH]c(=O)c3s2)CC1)N1CCCCC1`, the “Percent Effect” value was 84.01%. For `CC(=O)N1C[C@@H]2CN(S(=O)(=O)C3CC3)CCO[C@@H]2C1`, the “Percent Effect” value was 81.74%. `O=C(Nc1ccccc1)[C@H]1O[C@H](CCN2CCNCC2)CC[C@@H]1O` was tested, and the “Percent Effect” value was 1.571%. For `O=S(=O)(c1ccc(F)cc1)N1CCCn2cnc(CN3CCCC3)c2C1`, the “Percent Effect” value was -4.272%. `O=C(NCCCO)C1CC(=O)N(c2n[nH]c3cccc(F)c23)C1` (configuration not stated) was tested, and the “Percent Effect” value was 13.85%. `O=C(Nc1cn[nH]c1)N(CCO)C1CCc2ccccc21` (configuration not stated) was tested, and the “Percent Effect” value was 3.342%. In the case of `O=c1n(CCSCc2ccccc2F)nc2ccccn12`, the “Percent Effect” value is reported as 16.6%. In the case of `Cc1cccnc1CC(C)N(C)C(=O)c1cccs1` (configuration not stated), the “Percent Effect” value is reported as -6.366%. `N#Cc1ccc(OCCCN2CCOC(Cn3cncn3)C2)cc1` (configuration not stated) was tested, and the “Percent Effect” value was 94.1%. `Cn1nc2c(cc1=O)CN(Cc1nnc(-c3ccco3)o1)CC2` was tested, and the “Percent Effect” value was -2.817%. `Cc1nn(C)c(Oc2cccc(F)c2)c1NC(=O)C1CCCO1` (configuration not stated) was tested, and the “Percent Effect” value was 1.382%. For `CC(C)C(=O)N1CC2(CCN(CC(C)(C)C)CC2)C1.O=C(O)C(F)(F)F`, the “Percent Effect” value was -18.04%. `COCCN(C)C(=O)Nc1ccc(C(=O)NCCC(=O)OC)cc1` was tested, and the “Percent Effect” value was 9.449%. `CC(C)N(C)C(=O)C1CSCN1S(=O)(=O)c1cc(Cl)ccc1Cl` (configuration not stated) was tested, and the “Percent Effect” value was -2.04%. In the case of `c1cncc(-c2ccnn2CN2CCOCC2)c1`, the “Percent Effect” value is reported as -10.55%. In the case of `CN(C)C(=O)c1ccc(N2CCC3(CCC(=O)N(CCO)C3)CC2)nc1`, the “Percent Effect” value is reported as -10.7%. With `O=C(CSC(F)(F)F)N1CCC2(CCCN(C3CCOCC3)C2=O)C1` (configuration not stated) the “Percent Effect” value was 96.55%. With `CC(C)(CO)NC(=O)C1CCC(=O)N(Cc2ccc(Cl)cc2)C1` (configuration not stated) the “Percent Effect” value was -2.281%. `CCc1cnc(N2CCCC(CCC(N)=O)C2)nc1` (configuration not stated) was tested, and the “Percent Effect” value was 109.3%. For `O=C(O)C(F)(F)F.c1c2c(nn1CC1CC1)C(CNC1CCOCC1)OCC2` (configuration not stated), the “Percent Effect” value was 5.412%. `O=C(NCCN1CCCCC1)c1cccc(Cl)c1Cl` was tested, and the “Percent Effect” value was -2.651%. `CC1=NOC(C(=O)N2CCC(O)(c3ccc4nc(C)ccc4c3)CC2)C1` (configuration not stated) was tested, and the “Percent Effect” value was -15.54%. With `COc1ccc(CN2CCN(Cc3nccn3C)C(C)C2)cc1F` (configuration not stated) the “Percent Effect” value was 3.11%. `CCOCC1CN(Cc2csc(C)n2)Cc2nccn2C1.O=C(O)C(F)(F)F` (configuration not stated) was tested, and the “Percent Effect” value was -4.835%. For `N#CCc1ccc(OCC(=O)NS(=O)(=O)c2ccc(Br)s2)cc1`, the “Percent Effect” value was -7.056%.
